In all, about 5,500 compounds went through this assay and about 2,000 (36%) were called active. Not shown: some 18% with an inconclusive outcome. No stated cut-off is given here; in the data, active means normalized growth mostly below about 0.91 (no sharp cut-off); inconclusive means no clear call, values can overlap the other calls; inactive means mostly above about 0.92. Some of the results follow.
Experiment: chemical genetic growth profiling, strain panel (AID 1159580);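 further: tested at 20 µM; growth read once vehicle control cultures reached saturation at 30 °C; 1 = growth at the plate median or of vehicle wells; lower values mean less growth of the strain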
Details: S. cerevisiae deletion strains, growth OD

Measured: normalized growth

O=C1Nc2ccccc2/C1=C/c1ccc(Oc2ccccc2)nc1
inactive: locus YAR019C, strain CDC15, hits give low values 0.965 | locus YBL105C, strain PKC1, hits give low values 0.959 | locus YBR135W, strain CKS1, hits give low values 0.957 | locus YBR136W, strain MEC1, hits give low values 0.975 | locus YBR160W, strain CDC28, hits give low values 0.962 | locus YDL017W, strain CDC7, hits give low values 0.973 | locus YDL028C, strain MPS1, hits give low values 0.966 | locus YDL101C, strain DUN1, hits give low values 0.96 | locus YDL108W, strain KIN28, hits give low values 0.967 | locus YDL132W, strain cdc53, hits give low values 0.962 | locus YDL214C, strain PRR2, hits give low values 0.866 | locus YDR052C, strain DBF4, hits give low values 0.98 | locus YDR054C, strain cdc34, hits give low values 0.948 | locus YDR226W, strain ADK1, hits give low values 0.96 | locus YDR477W, strain SNF1, hits give low values 0.874 | locus YER123W, strain YCK3, hits give low values 0.885 | locus YER133W, strain GLC7, hits give low values 0.898 | locus YFL009W, strain cdc4, hits give low values 0.959 | locus YFL029C, strain CAK1, hits give low values 0.975 | locus YFR003C, strain YPI1, hits give low values 0.964 | locus YFR019W, strain FAB1, hits give low values 0.95 | locus YFR028C, strain CDC14, hits give low values 0.959 | locus YGR040W, strain KSS1, hits give low values 0.892 | locus YGR052W, strain FMP48, hits give low values 0.844 | locus YGR092W, strain DBF2, hits give low values 0.803 | locus YHR079C, strain IRE1, hits give low values 0.836 | locus YHR082C, strain KSP1, hits give low values 0.82 | locus YHR205W, strain SCH9, hits give low values 0.788 | locus YIL147C, strain SLN1, hits give low values 0.947 | locus YJL095W, strain BCK1, hits give low values 0.835 | locus YJL128C, strain PBS2, hits give low values 0.877 | locus YJL157C, strain FAR1, hits give low values 0.891 | locus YJR016C, strain ILV3, hits give low values 0.967 | locus YJR066W, strain TOR1 (second series), hits give low values 0.851 | locus YJR066W, strain TOR1, hits give low values 0.775 | locus YKL048C, strain ELM1, hits give low values 0.894 | locus YKL067W, strain YNK1, hits give low values 0.857 | locus YKL101W, strain HSL1, hits give low values 0.879 | locus YKL193C, strain SDS22, hits give low values 0.959 | locus YKL203C, strain TOR2, hits give low values 0.944 | locus YLR133W, strain CKI1, hits give low values 0.86 | locus YLR403W, strain SFP1, hits give low values 0.826 | locus YML070W, strain DAK1, hits give low values 0.915 | locus YMR001C, strain CDC5, hits give low values 0.967 | locus YMR205C, strain PFK2 (second series), hits give low values 0.889 | locus YMR277W, strain FCP1, hits give low values 0.95 | locus YNL006W, strain LST8, hits give low values 0.975 | locus YNL020C, strain ARK1, hits give low values 0.869 | locus YNL161W, strain CBK1, hits give low values 0.976 | locus YNL183C, strain NPR1, hits give low values 0.811 | locus YNL207W, strain RIO2, hits give low values 0.962 | locus YNL222W, strain SSU72, hits give low values 0.956 | locus YNL307C, strain MCK1 (second series), hits give low values 0.843 | locus YOL078W, strain AVO1, hits give low values 0.962 | locus YOL136C, strain PFK27, hits give low values 0.897 | locus YOR061W, strain CKA2, hits give low values 0.843 | locus YOR119C, strain RIO1, hits give low values 0.867 | locus YOR231W, strain MKK1, hits give low values 0.858 | locus YOR329C, strain SCD5, hits give low values 0.967 | locus YPL031C, strain PHO85, hits give low values 0.858 | locus YPL153C, strain RAD53, hits give low values 0.845 | locus YPL204W, strain HRR25, hits give low values 0.847 | locus YPL209C, strain IPL1, hits give low values 0.971 | locus YPR025C, strain CCL1, hits give low values 0.956 | locus YPR106W, strain ISR1, hits give low values 0.957 | locus YPR111W, strain DBF20, hits give low values 0.945 | strain NNK1, hits give low values 0.971 | strain TSCII, hits give low values 0.965
active: locus YHR030C, strain SLT2, hits give low values 0.615 | locus YLR113W, strain HOG1, hits give low values 0.846 | locus YPL256C, strain CLN2, hits give low values 0.859

Source: PubChem BioAssay AID1159580 (chemical genetic matrix, 2015)
